HDAC3 inhib = human HDAC3 inhibition; O15379; recombinant HDAC3, fluorogenic peptide/trypsin coupled, fluorescence; inhibition, % at 8.3 µM; 320,000 compounds, 0.15% hits; AID 2718; in the data active = inhibition above about 26%, passing the limit was not always enough; inconclusive = no clear call, values can overlap the other calls
ALR inh = human ALR oxidase inhibition via reduced H2O2; purified ALR, DTT oxidation, H2O2 HRP-luminol luminescence; 290,000 compounds, 3.8% hits; inhibition, % (test concentration not listed); P55789;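 active = mean replicate inhibition above about 79%, with every replicate also reaching it, limit read from the data; inconclusive = only one of the two criteria met; inactive = mean below limit and not every replicate reaching it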
Target sequence (P55789 whole entry, looked up): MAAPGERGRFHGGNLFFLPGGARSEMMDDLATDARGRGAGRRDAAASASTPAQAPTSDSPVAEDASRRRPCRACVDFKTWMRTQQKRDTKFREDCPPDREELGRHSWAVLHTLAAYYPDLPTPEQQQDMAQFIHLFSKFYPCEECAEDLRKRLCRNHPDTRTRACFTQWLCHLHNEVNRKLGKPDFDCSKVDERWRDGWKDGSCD
Rce1 inh = blocks yeast Ras-converting enzyme; Q03530; yeast membranes, quenched prenylated peptide cleavage fluorescence; calls only; 290,000 compounds, 0.27% hits;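 active = fall in fluorescence gain of 50% or more versus controls, with final raw signal at or below 3038400; inconclusive = same 50% fall but final raw signal above 3038400; inactive = fall in fluorescence gain under 50%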;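 note: plate controls were neutral control wells for no effect and wells lacking membranes for full effect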
Rtt109 HAT inh = inhibitors of Candida albicans Rtt109/Vps75 histone acetyltransferase; purified Rtt109/Vps75, ThioGlo CoA-SH fluorescence, 4 h; 330,000 compounds, 0.16% hits; AID 540336; Q5AAJ8; inhibition, % at 34.9 µM;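 active = inhibition of at least 50% in every replicate; inconclusive = best replicate reaches 50% inhibition but some replicates fall short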
Efflux pump inh = blocks antifungal efflux pumps in multiplex yeast assay | 330,000 compounds, 0.44% hits | S. cerevisiae Candida pump triplex, Nile Red efflux | AID 485275 | inhibition, % at 10 µM;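 active = plate passing quality check with inhibition over a set limit, or well fluorescence over plate mean plus 4 SD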;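 note: Nile Red retained in pooled yeast measured as flow cytometry median fluorescence; 0% = buffer negative control and 100% = Enniatin B positive control; higher means more Nile Red kept so more efflux inhibition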
GRK2 aptamer HTS = human GRK2 inhibition via aptamer displacement; bead flow cytometry, FAM-aptamer displacement from GRK2; AID 488847; 330,000 compounds, 0.59% hits; inhibition of aptamer binding, % at 10 µM; P25098;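 active = inhibition of aptamer binding above 40%, roughly 3 SD of noise, on plates passing a quality check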;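 note: median bead fluorescence of bound FAM aptamer so fluorescent compounds give negative values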
An asterisk follows results filed as active; i = inactive; ? = inconclusive; . = no result shown. Sampled rows, rich in hits. Any-hit rate of the full collection: about 4.5%.

SMILES	HDAC3 inhib	ALR inh	Rce1 inh	Rtt109 HAT inh	Efflux pump inh	GRK2 aptamer HTS
COc1cccc([C@@H]2CC=C(C(=O)O)[C@H](c3ccccc3F)N2S(=O)(=O)c2ccc(C)cc2)c1	-4.0	3.2	.	0.4	-0.1	3.0
COc1cccc(C(=O)Nc2ccc3c(c2)C(=O)c2ccccc2C3=O)c1	-1.3	-0.5	i	50.1*	-0.1	0.0
COc1ccc(NC(=O)CN2CCN(C(=S)NC3CCCC3)CC2)cc1	-6.3	0.2	i	1.8	0.3	2.0
CCOC(=O)/C=C/C(=O)OCC(=O)Nc1ccc(Cl)cc1Cl	2.3	95.5*	i	-9.9	-0.1	0.0
CCCc1nc(SCC(=O)Nc2nc3c(s2)CCCC3)c2ccccc2n1	8.7	98.6*	i	4.3	0.0	0.0
C=CCNC(=O)Cn1c(=O)c2c(ncn2CCC(C)C)n(Cc2ccccc2)c1=O	-0.4	-2.4	i	-7.8	0.0	0.0
Fc1c(F)c(-n2nnc3ccccc32)c(F)c(F)c1Cl	-2.6	.	i	-1.7	2.6	0.0
O=C(CCc1ccc(S(=O)(=O)N2CCOCC2)cc1)OCC(=O)c1ccccc1F	2.6	.	.	8.7	-0.2	0.0
C=CCc1cc(C)ccc1OCC(O)CN1CCN(c2ccccc2)CC1 (stereo not drawn)	1.6	26.5	i	9.3	0.1	0.0
CN(C)c1ccc(/C=N/NC(=O)CNC(=O)/C=C/c2ccccc2)cc1	-10.1	43.5	i	-3.3	-0.1	0.0
COc1cc(/C=C/C(=O)OCC(=O)Nc2c(C)n(C)n(-c3ccccc3)c2=O)ccc1O	-1.1	99.2*	i	0.7	0.0	8.0
O=C1CCc2cc(S(=O)(=O)NCCc3ccccc3)cc3c2N1CC3	-4.2	3.3	i	-2.3	0.2	3.0
COCCCN(C(=O)c1ccco1)c1nc(-c2ccc(OC)cc2)cs1	-4.7	-1.2	i	-3.3	0.0	4.0
CCOC(=O)CSc1nc2ccc(NC(C)=O)cc2s1	5.3	33.9	i	3.4	0.0	0.0
O=S(=O)(NCC(c1ccc2c(c1)OCO2)N1CCOCC1)c1ccc(Cl)cc1 (stereo not drawn)	-3.9	-32.8	i	-12.6	-0.1	0.0
COC(=O)c1ccc(/C=N/NC(=S)NC(C)C)cc1	-1.6	-3.9	i	-7.7	-0.1	3.0
CCCn1c2ccc(/C(C)=N\O)cc2c2cc(/C(C)=N/O)ccc21	0.4	98.2*	i	2.7	-0.1	0.0
CC12CCC(=O)N1C(C(=O)OCC(=O)Nc1ccc(C(F)(F)F)cc1)CS2 (stereo not drawn)	8.8	53.9	.	-13.1	-0.1	0.0
Cc1ccc(S(=O)(=O)N2CCN(S(=O)(=O)N3CCCCC3)CC2)c(C)c1	-11.2	99.5*	i	2.3	0.0	1.0
CCc1cc(SC#N)cc(C)c1NC(=O)CCl	-0.5	98.4*	i	1.5	0.0	0.0
CCN(CCNC(=O)c1ccc(C#N)cc1)c1cccc(C)c1	2.3	98.1*	i	0.8	0.1	0.0
Cc1ccc2c(c1)C(=O)N1[C@H]3c4ccccc4OC[C@@H]3[C@H](c3ccccc3)[C@]1(C)C(=O)N2	5.4	3.9	.	1.1	-0.2	93.0*
COc1ccc2oc(=O)c(C(=O)C[n+]3cccc(C)c3)cc2c1	2.8	10.0	i	3.0	0.0	0.0
CC1Cc2nc(SCC(=O)N3CCOCC3)n(-c3ccccc3)c(=O)c2S1 (stereo not drawn)	.	99.3*	i	-1.9	0.0	0.0
O=[N+]([O-])c1cc([N+](=O)[O-])c2nonc2c1Nc1ccccc1O	13.6	99.0*	i	0.1	0.1	1.0
SMILES	HDAC3 inhib	ALR inh	Rce1 inh	Rtt109 HAT inh	Efflux pump inh	GRK2 aptamer HTS
CC(Nc1ccc(Cl)cc1)c1cc(Cl)ccc1O (stereo not drawn)	6.6	99.1*	i	2.0	0.0	0.0
Cc1n[nH]c(=S)n(NC(=O)/C=C/C(=O)Nn2c(=S)[nH]nc(C)c2=O)c1=O	.	.	i	7.7	.	.
CCOc1ccc(S(=O)(=O)Nc2cc(Cl)ccc2O)cc1	5.4	27.7	i	11.7	0.0	0.0
COc1ccc(O)c(-c2cc(-c3ccccc3[N+](=O)[O-])[nH]n2)c1	0.8	98.8*	i	4.9	-0.1	1.0
CCOc1cc(Cl)c(S(=O)(=O)NCc2cccnc2)cc1Cl	-11.3	-0.8	i	-0.3	0.1	0.0
O=C(NCc1ccc2c(c1)OCO2)c1cc2c(s1)CSC2	-0.5	97.0*	i	-3.1	0.2	.
CCOc1c(O)ccc(/C=C2\SC(=S)NC2=O)c1[N+](=O)[O-]	18.5	98.6*	i	.	-0.2	0.0
Cc1ccc(S(=O)(=O)NNc2ccccc2)c(C)c1	2.6	100.1*	.	-4.4	-0.4	1.0

High-throughput results from PubChem BioAssay.
